# A number with no mark means an inactive call.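 How the source made its calls: active = AUC reduced over 20% with Padj below 0.05 in at least 2 of 3 replicates; inactive = otherwise.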
# Tested on: Akkermansia muciniphila
# Assay: growth AUC relative to DMSO control (median of replicates) (fraction); higher = more growth (less inhibition), active = hit call of the paper
# Conditions: 20 µM; 24 h
# How it was run: (§1)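 Gut bacterial monocultures were grown anaerobically at 37 °C in mGAM from a starting OD600 of 0.05 with 20 µM compound (1% DMSO), in round-bottom 96-well plates under pierced gas-permeable seals, and OD600 was read hourly for 24 h. With the minimum OD set to 0, area under the growth curve was normalised to the plate median of solvent-only wells, or to row and column medians on the industrial chemical plate. Each value is the median of three biological replicates grown on separate days.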
row,Structure (SMILES),growth AUC
1,CC(C)N(C(=O)CCl)c1ccccc1,0.256 (active)
2,ClC1=C(Cl)C2(Cl)C(CBr)CC1(Cl)C2(Cl)Cl (configuration not stated),1.02
3,COC(=O)COc1cc(Cl)c(Cl)cc1Cl,0.868
4,COP(=S)(OC)Oc1ccc([N+](=O)[O-])c(C)c1,0.998
5,COC(=O)C(C)N(C(=O)c1ccco1)c1c(C)cccc1C (configuration not stated),1.07
6,Cc1ccc(N(SC(F)(Cl)Cl)S(=O)(=O)N(C)C)cc1,0.918
7,CCOC(=O)CC(SP(=O)(OC)OC)C(=O)OCC (configuration not stated),1.24
8,COc1cc(OC)nc(NC(=O)NS(=O)(=O)c2ncccc2C(F)(F)F)n1,0.985
9,c1ccc2c(c1)cc1ccc3cccc4ccc2c1c34,1.01
10,CS(=O)(=O)c1cc(C(F)(F)F)ccc1C(=O)c1cnoc1C1CC1,1
11,O=C(NC(=O)c1c(F)cccc1F)Nc1ccc(CO/N=C(\c2ccc(Cl)cc2)C2CC2)cc1,1.02
12,CNC(=O)Oc1cc(C)c(S(C)(=O)=O)c(C)c1,0.967
13,O=C(O)c1ccc(=O)[nH]c1,1.06
14,N#Cc1c[nH]cc1-c1cccc(Cl)c1Cl,0.905
15,CCOP(=S)(OCC)SCS(=O)CC (configuration not stated),1.03
16,CNC(=O)O/N=C/C(C)(C)S(C)(=O)=O,0.927
17,COc1nc(NC(C)C)nc(NC(C)C)n1,1.01
18,CC(=O)O.CC(=O)O.CC(=O)O.NC(N)=NCCCCCCCCNCCCCCCCCN=C(N)N,0.692
19,OCC1C(CO)C2(Cl)C(Cl)=C(Cl)C1(Cl)C2(Cl)Cl (configuration not stated),0.817
20,Nc1cc(Cl)cc(C(=O)O)c1Cl,1.03
21,N#Cc1nn(-c2c(Cl)cc(C(F)(F)F)cc2Cl)c(N)c1S(=O)C(F)(F)F (configuration not stated),1.07
22,O=[N+]([O-])c1ccccc1,1.11

# Tested on: Bacteroides caccae
# Assay: as above
# Conditions: 20 µM; 24 h
# How it was run: as §1
row,Structure (SMILES),growth AUC
1,C=CCOC(Cn1ccnc1)c1ccc(Cl)cc1Cl.O=S(=O)(O)O (configuration not stated),0.949
2,c1ccc(-c2ccccc2)cc1,0.985
3,CCOC(=O)C(SP(=S)(OC)OC)c1ccccc1 (configuration not stated),0.974
4,Nc1nc(N)nc(Cl)n1,1.05
5,NC(=O)/N=C1/SCCN1Cc1ccc(Cl)nc1,1.01
6,CON(C)C(=O)Nc1ccc(Br)c(Cl)c1,1.04
7,CC(C)C(C(=O)OC(C#N)c1cccc(Oc2ccccc2)c1)c1ccc(OC(F)F)cc1 (configuration not stated),0.981
8,O=[N+]([O-])c1c(Cl)c(Cl)cc(Cl)c1Cl,0.973
9,Clc1ccc(C2(Cn3cncn3)CC(Br)CO2)c(Cl)c1 (configuration not stated),0.973
10,CC(C)N1C(=O)N(c2ccccc2)CSC1=NC(C)(C)C,0.957
11,CNC1=C(c2cccc(C(F)(F)F)c2)C(=O)C(c2ccccc2)O1 (configuration not stated),1.02
12,CCOP(=S)(OCC)Oc1cc(C)nc(C(C)C)n1,1.02
13,CCOP(=S)(OCC)SCS(=O)(=O)C(C)(C)C,1.02
14,COc1nc(C)nc(NC(=O)NS(=O)(=O)c2ccccc2Cl)n1,1
15,CCOP(=S)(OCC)Oc1cnccn1,0.985
16,O=c1[nH]c2c(c(=O)n1C1CCCCC1)CCC2,1.01
17,COC[C@H](C)N(C(=O)CCl)c1c(C)csc1C,1
18,CC(C)N(C(=O)CCl)c1ccccc1,1.02
19,ClC1=C(Cl)C2(Cl)C(CBr)CC1(Cl)C2(Cl)Cl (configuration not stated),1.04
20,COC(=O)COc1cc(Cl)c(Cl)cc1Cl,1.01
21,COP(=S)(OC)Oc1ccc([N+](=O)[O-])c(C)c1,0.992
22,COC(=O)C(C)N(C(=O)c1ccco1)c1c(C)cccc1C (configuration not stated),0.872
23,Cc1ccc(N(SC(F)(Cl)Cl)S(=O)(=O)N(C)C)cc1,1
24,CCOC(=O)CC(SP(=O)(OC)OC)C(=O)OCC (configuration not stated),0.989
25,COc1cc(OC)nc(NC(=O)NS(=O)(=O)c2ncccc2C(F)(F)F)n1,1.02

# Reference: the supplement of paper PMC12669032
